Results published in PubChem BioAssay.
A number with no mark means an inactive call. The source made the active and inactive calls.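 Rule for the calls: active = inhibition at or above 50% relative to wild type and mutant plate controls; inactive = inhibition below 50%.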 Peptide text beside a SMILES is read from it. * marks the point of attachment. Cbz = O=C(OCc1ccccc1)*

assay: inhibitors of Chlamydomonas gravitaxis, primary screen, whole organism, Chlamydomonas reinhardtii, WT vs cilia-less mutant, absorbance, 96-well (AID 463189); conditions: OD600 absorbance, 2 days, at 10 µM, hits give high values;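 note: 0% = wild type cc124 cells in DMSO and 100% = ciliumless bld1 mutant cells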

SMILES	inhibition
CC1(C)CCC(NC(=O)[C@@H](N)CCC(=O)O)CC1	2.89%
C[C@]12CC[C@@H]3c4ccc(O)cc4CC[C@H]3[C@@H]1CC[C@@H]2O	5.14%
Cc1ccc(S(=O)(=O)N[C@@H](Cc2ccccc2)C(=O)CCl)cc1	-2.77%
CC(N)(C(=O)O)c1ccc(C(=O)O)cc1 (stereo not given)	5.26%
CN(C)CC[C@@H](c1ccc(Br)cc1)c1ccccn1	15%
Nc1nc2c(nc(Br)n2C2OC3COP(=O)(O)O[C@@H]3C2O)c(=O)[nH]1 (stereo not given in full)	2.8%
Cc1cn([C@H]2C[C@@H](N=[N+]=[N-])[C@@H](CO)O2)c(=O)[nH]c1=O	-6.23%
CN(Cc1cnc2nc(N)nc(N)c2n1)c1ccc(C(=O)N[C@@H](CCC(=O)O)C(=O)O)cc1	-2.7%
COc1ccccc1N1CCN(CCCNc2c(C)c(=O)n(C)c(=O)n2C)CC1	5.61%
NC/C=C/C(=O)O	9.04%
Cn1c(=O)c2[nH]c(-c3ccccc3)nc2n(C)c1=O	-0.378%
CCN(CC)CCCC(C)Nc1c2ccc(Cl)cc2nc2ccc(OC)cc12 (stereo not given)	16.9%
Oc1ccccc1O	-5%
C[C@H]1c2cccc(O)c2C(O)=C2C(=O)[C@]3(O)C(O)=C(C(N)=O)C(=O)[C@@H](N(C)C)[C@@H]3[C@@H](O)[C@@H]21	64.7% (active)
CC(C)NCC(O)COc1cccc2ccccc12 (stereo not given)	6.9%
CC(C)C(=O)c1c(C(C)C)nn2ccccc12	52.8% (active)
NCCCCN=C(N)N	5.23%
O=C1Cc2c([nH]c3ccc(Br)cc23)-c2ccccc2N1	-1.32%
O=C(O)[C@@H]1C[C@@H](C(=O)O)N1	-5.37%
C[C@H](O)C(=O)C1=Nc2c(nc(N)[nH]c2=O)NC1	7.45%

SMILES	inhibition
CNC(=O)[C@H]1O[C@@H](n2cnc3c(NCc4cccc(I)c4)ncnc32)C(O)[C@H]1O (stereo not given in full)	1.77%
CC(C)=CCC/C(C)=C/CC/C(C)=C/CSc1ccccc1C(=O)O	-8.73%
CCCc1c(-c2ccc(O)cc2)nn(-c2ccc(O)cc2)c1-c1ccc(O)cc1	6.07%
CC(=O)[C@]1(O)Cc2c(O)c3c(c(O)c2[C@@H](O[C@H]2C[C@H](N)[C@H](O)[C@H](C)O2)C1)C(=O)c1ccccc1C3=O	-16.2%
C[C@@H](Oc1ccc(Oc2cnc3ccc(Cl)cc3n2)cc1)C(=O)O	9.86%
COc1[nH]c2ccc(F)cc2c1C(=O)OCC1CCN(CCNS(C)(=O)=O)CC1	-12.7%
CCCCOC(=O)NS(=O)(=O)c1sc(CC(C)C)cc1-c1ccc(Cn2c(CC)nc3c(C)cc(C)nc32)cc1	10.7%
N=C(N)SCCc1cccc(CCSC(=N)N)c1	2.04%
CC(C)N(CCC(=O)c1ccc2ccccc2c1)Cc1ccccc1	10.3%
CNCC[C@H](Oc1ccc(C(F)(F)F)cc1)c1ccccc1	-14.3%
CCCn1c(=O)c2[nH]c(-c3ccc(OCC(=O)NCCN)cc3)nc2n(CCC)c1=O	3.94%
Oc1cc(O)cc(/C=C/c2ccc(O)c(O)c2)c1	0.047%
Cc1c(C)c2c(c(C)c1O)CCC(C)(CN1CCN(c3cc(N4CCCC4)nc(N4CCCC4)n3)CC1)O2 (stereo not given)	6.96%
O=C(O)C1=CCCN(CCON=C(c2ccccc2)c2ccccc2)C1	-1.19%
Oc1ccc(-c2nc(-c3ccc(F)cc3)c(-c3ccncc3)[nH]2)cc1	7.36%
CCCCCCCCCCCCCCCCCCOC[C@H](COP(=O)([O-])OCC[N+](C)(C)C)OC	-2.43%
Nc1cc(=O)[nH]c(N)n1	-17.2%
NC(N)=NCCCCN=C(N)N	-4.67%
NC1CCN(O)C1=O (stereo not given)	2.51%
CC(C)[C@H](NC(=O)OCc1ccccc1)C(=O)N[C@H](C=O)Cc1ccccc1 (Cbz-Val-Phe-aldehyde)	6.09%
